Among the data in paper PMC7862700, “An all-to-all approach to the identification of sequence-specific readers for epigenetic DNA modifications on cytosine” are binding signal values, retold here.

Common to all, as to test: DAPPL (digital affinity profiling via proximity ligation, sequencing); 10 mM Tris-HCl pH 7.5, 50 mM NaCl, 1 mM DTT, 4% glycerol, room temperature, 30 min; GST-TFs on glutathione beads, 16-mer random dsDNA library, 0.1% formaldehyde crosslink after washing; high values mean tight binding
In one assay the target is T1, FEV (Homo sapiens, UniProt Q99581 1-238).
T1 sequence: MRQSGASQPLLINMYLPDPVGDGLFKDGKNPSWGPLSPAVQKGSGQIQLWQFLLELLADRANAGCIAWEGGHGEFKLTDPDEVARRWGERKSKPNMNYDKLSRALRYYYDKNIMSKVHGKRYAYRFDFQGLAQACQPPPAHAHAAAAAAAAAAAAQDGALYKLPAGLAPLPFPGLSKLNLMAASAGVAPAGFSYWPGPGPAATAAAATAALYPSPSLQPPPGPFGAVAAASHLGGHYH
Conditions: protein: recombinant; tags: N-terminal GST; dsDNA, one strand shown. The essentials: (§1)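 A tag-only sample was pooled with DNA-barcoded human transcription factors that had been expressed in yeast as GST fusions and captured on glutathione beads. The pools were incubated for 30 min at room temperature with 200 nmole of a random double-stranded 16-mer DNA library in Tris/NaCl/DTT/glycerol buffer, then washed, crosslinked with 0.1% formaldehyde, proximity-ligated (BsaI/T4 ligase, 1 h, 37 °C), PCR-amplified and sequenced on an Illumina NextSeq500. Binding signal is each hexamer's read frequency for a factor divided by its frequency for the tag-only sample.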

The next assay has as its target ETV5 (Homo sapiens, UniProt P41161 1-510). Conditions: protein: recombinant; tags: N-terminal GST; dsDNA, one strand shown. The method, boiled down: as §1
The target in another assay is HSF1 (Homo sapiens, UniProt Q00613 1-529). Conditions: protein: recombinant; tags: N-terminal GST; chain copies: 3; dsDNA, one strand shown. The method, boiled down: as §1
The target of a further assay is T2, SPIC (Homo sapiens, UniProt Q8N5J4 1-248).
T2 sequence: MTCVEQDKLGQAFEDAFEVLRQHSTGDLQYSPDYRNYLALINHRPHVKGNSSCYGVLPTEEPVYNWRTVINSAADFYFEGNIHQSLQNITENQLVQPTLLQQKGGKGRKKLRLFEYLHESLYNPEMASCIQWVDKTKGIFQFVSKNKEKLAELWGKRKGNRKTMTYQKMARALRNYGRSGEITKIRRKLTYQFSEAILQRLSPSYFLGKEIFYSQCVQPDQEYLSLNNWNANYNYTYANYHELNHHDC
Conditions: protein: recombinant; tags: N-terminal GST; dsDNA, one strand shown. The method, boiled down: as §1

The next assay addresses ELF4 (Homo sapiens, UniProt Q99607 1-663). As to conditions: protein: recombinant; tags: N-terminal GST; dsDNA, one strand shown. The essentials: as §1
Another assay has as its target T3, ELK4 (Homo sapiens, UniProt P28324-2 1-405).
T3 sequence: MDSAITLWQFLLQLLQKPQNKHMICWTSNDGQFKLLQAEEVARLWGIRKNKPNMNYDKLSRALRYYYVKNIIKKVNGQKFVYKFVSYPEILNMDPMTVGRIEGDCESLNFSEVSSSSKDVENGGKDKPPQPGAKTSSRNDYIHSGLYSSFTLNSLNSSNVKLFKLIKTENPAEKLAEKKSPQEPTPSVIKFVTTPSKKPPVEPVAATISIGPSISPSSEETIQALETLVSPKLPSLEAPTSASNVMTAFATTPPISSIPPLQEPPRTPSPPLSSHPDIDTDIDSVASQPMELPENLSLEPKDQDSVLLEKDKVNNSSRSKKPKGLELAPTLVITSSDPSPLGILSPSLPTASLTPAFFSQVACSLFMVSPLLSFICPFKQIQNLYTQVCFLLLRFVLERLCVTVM
Conditions: protein: recombinant; tags: N-terminal GST; dsDNA, one strand shown. The essentials:
as §1

Another assay concerns the target T4, ETV2 (Homo sapiens, UniProt O00321 1-342).
T4 sequence: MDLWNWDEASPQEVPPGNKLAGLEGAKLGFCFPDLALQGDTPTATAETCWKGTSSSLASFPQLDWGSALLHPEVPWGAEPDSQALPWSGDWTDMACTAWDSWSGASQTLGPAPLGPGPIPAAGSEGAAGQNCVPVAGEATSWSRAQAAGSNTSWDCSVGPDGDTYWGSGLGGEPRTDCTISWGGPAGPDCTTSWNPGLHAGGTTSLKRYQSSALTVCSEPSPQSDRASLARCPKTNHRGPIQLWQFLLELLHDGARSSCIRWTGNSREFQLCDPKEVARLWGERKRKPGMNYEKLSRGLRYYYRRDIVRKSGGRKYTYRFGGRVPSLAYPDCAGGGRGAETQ
As to conditions: protein: recombinant; tags: N-terminal GST; dsDNA, one strand shown. The method, boiled down: as §1

A further assay has as its target T5, ELF3 (Homo sapiens, UniProt P78545 1-371).
T5 sequence: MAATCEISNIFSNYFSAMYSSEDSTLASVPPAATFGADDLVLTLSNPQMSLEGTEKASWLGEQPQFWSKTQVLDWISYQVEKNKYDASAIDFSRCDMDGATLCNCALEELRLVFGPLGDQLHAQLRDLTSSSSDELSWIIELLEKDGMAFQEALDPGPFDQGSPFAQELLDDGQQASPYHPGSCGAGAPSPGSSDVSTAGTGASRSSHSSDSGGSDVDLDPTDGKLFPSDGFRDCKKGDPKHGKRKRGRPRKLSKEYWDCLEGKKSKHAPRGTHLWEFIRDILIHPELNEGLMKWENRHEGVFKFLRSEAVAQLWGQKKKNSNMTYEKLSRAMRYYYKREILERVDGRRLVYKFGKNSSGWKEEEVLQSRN
Conditions: protein: recombinant; tags: N-terminal GST; dsDNA, one strand shown. The method, boiled down: as §1

For the next assay, the target named is CRX (Homo sapiens, UniProt O43186 1-299). As to conditions: protein: recombinant; tags: N-terminal GST; dsDNA, one strand shown. The essentials: as §1
The target of a further assay is ETV1 (Homo sapiens, UniProt P50549 1-477). As to conditions: protein: recombinant; tags: N-terminal GST; dsDNA, one strand shown. The method, boiled down:
as §1

A further assay concerns the target T6, ERF (Homo sapiens, UniProt P50548 1-548).
T6 sequence: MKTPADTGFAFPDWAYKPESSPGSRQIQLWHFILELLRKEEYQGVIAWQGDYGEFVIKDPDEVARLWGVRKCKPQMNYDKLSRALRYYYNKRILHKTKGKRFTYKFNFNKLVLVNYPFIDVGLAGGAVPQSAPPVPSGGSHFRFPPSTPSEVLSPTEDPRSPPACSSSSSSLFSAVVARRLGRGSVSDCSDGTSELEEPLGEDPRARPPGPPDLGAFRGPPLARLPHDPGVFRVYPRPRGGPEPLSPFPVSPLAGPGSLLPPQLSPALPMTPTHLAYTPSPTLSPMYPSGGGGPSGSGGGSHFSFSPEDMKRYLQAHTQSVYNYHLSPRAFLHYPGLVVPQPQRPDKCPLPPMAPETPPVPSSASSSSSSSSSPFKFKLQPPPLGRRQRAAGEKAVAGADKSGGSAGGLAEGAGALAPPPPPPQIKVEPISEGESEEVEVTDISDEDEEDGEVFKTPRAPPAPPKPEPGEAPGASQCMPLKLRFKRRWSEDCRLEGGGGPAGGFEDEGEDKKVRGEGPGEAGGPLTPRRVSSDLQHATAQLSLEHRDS
Conditions: protein: recombinant; tags: N-terminal GST; dsDNA, one strand shown. The essentials:
as §1

The next assay concerns the target T7, ETV3L (Homo sapiens, UniProt Q6ZN32 1-361).
T7 sequence: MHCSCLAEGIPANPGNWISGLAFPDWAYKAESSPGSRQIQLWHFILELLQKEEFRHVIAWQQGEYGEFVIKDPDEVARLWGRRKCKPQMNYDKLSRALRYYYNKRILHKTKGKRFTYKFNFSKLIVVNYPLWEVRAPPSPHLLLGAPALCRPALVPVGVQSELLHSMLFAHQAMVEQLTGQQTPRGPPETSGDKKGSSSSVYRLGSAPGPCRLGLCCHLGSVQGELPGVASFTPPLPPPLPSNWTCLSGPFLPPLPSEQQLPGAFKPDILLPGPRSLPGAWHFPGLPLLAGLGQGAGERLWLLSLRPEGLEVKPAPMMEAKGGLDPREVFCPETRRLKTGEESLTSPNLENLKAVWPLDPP
As to conditions: protein: recombinant; tags: N-terminal GST; dsDNA, one strand shown. The method, boiled down: as §1

In a further assay the target is T8, ETS2 (Homo sapiens, UniProt P15036 1-469).
T8 sequence: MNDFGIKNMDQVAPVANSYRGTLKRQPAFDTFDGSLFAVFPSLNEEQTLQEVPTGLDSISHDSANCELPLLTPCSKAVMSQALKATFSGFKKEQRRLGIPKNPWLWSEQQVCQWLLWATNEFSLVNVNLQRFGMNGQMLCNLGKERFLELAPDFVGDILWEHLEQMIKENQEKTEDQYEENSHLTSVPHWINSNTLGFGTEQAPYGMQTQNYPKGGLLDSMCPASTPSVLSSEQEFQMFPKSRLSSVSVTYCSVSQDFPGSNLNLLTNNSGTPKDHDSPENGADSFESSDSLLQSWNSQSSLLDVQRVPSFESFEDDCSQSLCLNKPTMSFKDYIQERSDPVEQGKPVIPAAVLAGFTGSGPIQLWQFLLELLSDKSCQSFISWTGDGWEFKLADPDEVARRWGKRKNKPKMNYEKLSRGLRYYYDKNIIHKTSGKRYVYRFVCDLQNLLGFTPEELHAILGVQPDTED
Conditions: protein: recombinant; tags: N-terminal GST; dsDNA, one strand shown. The essentials:
as §1

The next assay addresses T9, SPDEF (Homo sapiens, UniProt O95238 1-335).
T9 sequence: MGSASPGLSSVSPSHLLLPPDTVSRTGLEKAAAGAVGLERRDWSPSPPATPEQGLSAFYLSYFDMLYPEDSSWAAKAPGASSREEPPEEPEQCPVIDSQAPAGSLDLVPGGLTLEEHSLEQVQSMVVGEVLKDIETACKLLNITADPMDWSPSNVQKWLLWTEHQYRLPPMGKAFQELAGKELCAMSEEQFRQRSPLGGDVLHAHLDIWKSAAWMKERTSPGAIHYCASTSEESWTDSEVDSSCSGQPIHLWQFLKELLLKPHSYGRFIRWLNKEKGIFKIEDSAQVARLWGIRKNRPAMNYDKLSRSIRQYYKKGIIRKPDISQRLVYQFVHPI
As to conditions: protein: recombinant; tags: N-terminal GST; dsDNA, one strand shown. The essentials:
as §1

The target in a further assay is T10, ETV7 (Homo sapiens, UniProt Q9Y603 1-341).
T10 sequence: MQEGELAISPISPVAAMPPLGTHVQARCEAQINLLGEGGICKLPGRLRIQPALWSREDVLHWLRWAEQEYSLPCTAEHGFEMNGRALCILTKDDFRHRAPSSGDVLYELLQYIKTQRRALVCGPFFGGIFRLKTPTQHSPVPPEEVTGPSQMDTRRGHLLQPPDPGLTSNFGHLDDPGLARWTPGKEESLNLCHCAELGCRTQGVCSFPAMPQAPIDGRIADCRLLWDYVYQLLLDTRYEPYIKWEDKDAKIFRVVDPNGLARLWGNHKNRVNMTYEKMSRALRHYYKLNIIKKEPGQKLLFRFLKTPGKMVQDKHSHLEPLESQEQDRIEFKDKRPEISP
Conditions: protein: recombinant; tags: N-terminal GST; dsDNA, one strand shown. The essentials: as §1

For another assay, the target named is T11, ELF5 (Homo sapiens, UniProt Q9UKW6-2 1-255).
T11 sequence: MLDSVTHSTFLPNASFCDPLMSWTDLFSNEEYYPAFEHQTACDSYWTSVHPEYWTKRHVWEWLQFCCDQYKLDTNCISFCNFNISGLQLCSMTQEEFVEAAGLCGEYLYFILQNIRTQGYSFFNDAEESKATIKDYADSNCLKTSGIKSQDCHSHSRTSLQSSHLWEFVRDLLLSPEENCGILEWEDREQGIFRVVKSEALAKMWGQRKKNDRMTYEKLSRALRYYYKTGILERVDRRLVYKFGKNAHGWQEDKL
Conditions: protein: recombinant; tags: N-terminal GST; dsDNA, one strand shown. The method, boiled down:
as §1

For the next assay, the target named is T12, ETV3 (Homo sapiens, UniProt P41162-2 1-143).
T12 sequence: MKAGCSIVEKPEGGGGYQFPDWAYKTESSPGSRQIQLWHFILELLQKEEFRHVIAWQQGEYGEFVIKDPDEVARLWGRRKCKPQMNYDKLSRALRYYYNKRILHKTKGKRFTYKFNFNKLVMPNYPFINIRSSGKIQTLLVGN
Conditions: protein: recombinant; tags: N-terminal GST; dsDNA, one strand shown. The essentials: as §1

The next assay addresses ETV6 (Homo sapiens, UniProt P41212 1-452). Conditions: protein: recombinant; tags: N-terminal GST; dsDNA, one strand shown. The essentials: as §1

ELF4, sequence (Q99607 whole entry): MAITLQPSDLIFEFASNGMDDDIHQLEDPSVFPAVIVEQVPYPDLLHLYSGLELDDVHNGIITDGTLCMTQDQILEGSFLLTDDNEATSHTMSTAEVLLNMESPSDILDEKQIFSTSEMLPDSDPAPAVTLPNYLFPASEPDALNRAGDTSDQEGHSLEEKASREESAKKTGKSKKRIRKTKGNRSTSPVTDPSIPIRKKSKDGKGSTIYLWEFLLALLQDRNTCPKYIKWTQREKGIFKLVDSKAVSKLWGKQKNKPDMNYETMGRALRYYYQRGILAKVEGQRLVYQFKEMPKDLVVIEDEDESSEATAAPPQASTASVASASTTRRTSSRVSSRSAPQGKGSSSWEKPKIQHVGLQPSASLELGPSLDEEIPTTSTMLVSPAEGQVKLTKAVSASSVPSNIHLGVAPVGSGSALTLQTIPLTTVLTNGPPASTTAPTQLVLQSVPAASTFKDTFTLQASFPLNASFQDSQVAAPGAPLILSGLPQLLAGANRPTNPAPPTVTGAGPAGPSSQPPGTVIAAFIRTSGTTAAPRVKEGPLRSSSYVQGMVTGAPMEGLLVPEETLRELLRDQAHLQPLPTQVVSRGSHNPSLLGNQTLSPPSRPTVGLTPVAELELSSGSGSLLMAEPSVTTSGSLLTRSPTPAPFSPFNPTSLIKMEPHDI
ETV1, sequence (P50549 whole entry): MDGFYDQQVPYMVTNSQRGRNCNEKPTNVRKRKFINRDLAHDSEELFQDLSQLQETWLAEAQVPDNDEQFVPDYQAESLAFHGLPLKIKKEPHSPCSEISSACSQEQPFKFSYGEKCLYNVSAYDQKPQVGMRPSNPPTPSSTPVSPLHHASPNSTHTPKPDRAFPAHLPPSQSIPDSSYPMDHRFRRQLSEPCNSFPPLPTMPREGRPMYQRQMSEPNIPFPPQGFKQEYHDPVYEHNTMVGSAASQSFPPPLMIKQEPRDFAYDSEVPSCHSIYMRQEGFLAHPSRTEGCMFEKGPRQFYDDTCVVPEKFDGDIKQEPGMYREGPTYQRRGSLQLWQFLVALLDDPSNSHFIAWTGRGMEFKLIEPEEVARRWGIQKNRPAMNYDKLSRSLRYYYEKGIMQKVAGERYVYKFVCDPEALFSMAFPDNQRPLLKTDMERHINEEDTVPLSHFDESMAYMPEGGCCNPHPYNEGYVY
HSF1, sequence (Q00613 whole entry): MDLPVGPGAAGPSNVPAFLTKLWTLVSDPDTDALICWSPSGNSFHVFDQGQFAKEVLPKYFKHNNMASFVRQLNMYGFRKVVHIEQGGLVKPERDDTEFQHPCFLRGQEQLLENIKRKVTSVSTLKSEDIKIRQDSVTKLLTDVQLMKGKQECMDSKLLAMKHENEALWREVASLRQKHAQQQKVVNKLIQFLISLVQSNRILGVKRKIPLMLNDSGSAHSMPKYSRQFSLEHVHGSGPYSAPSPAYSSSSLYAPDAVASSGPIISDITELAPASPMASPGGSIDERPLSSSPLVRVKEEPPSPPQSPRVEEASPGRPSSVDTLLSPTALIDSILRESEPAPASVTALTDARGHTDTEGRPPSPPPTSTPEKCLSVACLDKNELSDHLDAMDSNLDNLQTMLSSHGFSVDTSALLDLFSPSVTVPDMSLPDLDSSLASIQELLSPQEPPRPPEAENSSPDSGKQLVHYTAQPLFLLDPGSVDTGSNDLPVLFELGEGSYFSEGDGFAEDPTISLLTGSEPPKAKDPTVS
CRX, sequence (O43186 whole entry): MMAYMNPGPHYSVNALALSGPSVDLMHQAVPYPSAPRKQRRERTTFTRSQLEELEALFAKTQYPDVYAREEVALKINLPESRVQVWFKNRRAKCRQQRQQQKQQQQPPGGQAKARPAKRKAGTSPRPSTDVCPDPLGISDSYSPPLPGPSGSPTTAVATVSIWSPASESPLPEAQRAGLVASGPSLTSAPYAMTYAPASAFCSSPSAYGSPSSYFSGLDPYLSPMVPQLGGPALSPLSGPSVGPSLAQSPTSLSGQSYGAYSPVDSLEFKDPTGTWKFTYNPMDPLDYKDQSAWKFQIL
ETV6, sequence (P41212 whole entry): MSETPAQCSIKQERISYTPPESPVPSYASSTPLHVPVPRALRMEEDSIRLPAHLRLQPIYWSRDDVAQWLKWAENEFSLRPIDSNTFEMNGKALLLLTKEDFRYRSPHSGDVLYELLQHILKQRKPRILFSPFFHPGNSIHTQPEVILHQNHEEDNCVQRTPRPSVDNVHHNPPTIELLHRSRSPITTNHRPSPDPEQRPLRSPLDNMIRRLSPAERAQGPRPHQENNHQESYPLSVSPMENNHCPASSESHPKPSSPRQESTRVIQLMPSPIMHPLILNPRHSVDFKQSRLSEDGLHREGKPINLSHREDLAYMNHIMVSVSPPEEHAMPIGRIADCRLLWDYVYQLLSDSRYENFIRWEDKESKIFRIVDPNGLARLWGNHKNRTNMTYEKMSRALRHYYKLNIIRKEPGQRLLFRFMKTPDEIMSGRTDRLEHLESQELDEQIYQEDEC
ETV5, sequence (P41161 whole entry): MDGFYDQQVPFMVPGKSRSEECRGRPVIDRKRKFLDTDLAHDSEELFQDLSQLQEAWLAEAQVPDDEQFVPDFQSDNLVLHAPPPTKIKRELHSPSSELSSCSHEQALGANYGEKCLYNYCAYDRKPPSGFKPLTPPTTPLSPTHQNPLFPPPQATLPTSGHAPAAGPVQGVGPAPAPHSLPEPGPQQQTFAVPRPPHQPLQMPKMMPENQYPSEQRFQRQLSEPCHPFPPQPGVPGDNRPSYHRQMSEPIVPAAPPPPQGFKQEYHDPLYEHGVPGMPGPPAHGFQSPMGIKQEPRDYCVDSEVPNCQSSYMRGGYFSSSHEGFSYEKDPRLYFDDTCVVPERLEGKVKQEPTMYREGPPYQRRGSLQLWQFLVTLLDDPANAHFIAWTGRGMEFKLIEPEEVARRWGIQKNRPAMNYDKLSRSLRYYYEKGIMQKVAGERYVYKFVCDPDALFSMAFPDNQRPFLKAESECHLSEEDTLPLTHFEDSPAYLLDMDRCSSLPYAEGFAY

With TCCCCT, the binding signal with FEV was 1.71 fold enrichment (6-mer frequency, TF over GST control); in the assay with ETV5, 1.72 fold enrichment (6-mer frequency, TF over GST control); with HSF1, 1.56 fold enrichment (6-mer frequency, TF over GST control); in the assay with SPIC, 1.88 fold enrichment (6-mer frequency, TF over GST control); with ELF4, 1.83 fold enrichment (6-mer frequency, TF over GST control); with ELK4, 1.55 fold enrichment (6-mer frequency, TF over GST control). For the same sequence, the binding signal was 1.57 fold enrichment (6-mer frequency, TF over GST control) in the assay with ETV2; 1.78 fold enrichment (6-mer frequency, TF over GST control) with ELF3; 1.92 fold enrichment (6-mer frequency, TF over GST control) in the assay with CRX; 1.75 fold enrichment (6-mer frequency, TF over GST control) with ETV1; 1.69 fold enrichment (6-mer frequency, TF over GST control) with ERF; 1.64 fold enrichment (6-mer frequency, TF over GST control) with ETV3L. The binding signal with ETS2 was 1.69 fold enrichment (6-mer frequency, TF over GST control); with SPDEF it was 1.54 fold enrichment (6-mer frequency, TF over GST control); with ETV7, 1.58 fold enrichment (6-mer frequency, TF over GST control); with ELF5, 1.76 fold enrichment (6-mer frequency, TF over GST control); in the assay with ETV3, 1.54 fold enrichment (6-mer frequency, TF over GST control); with ETV6, 1.65 fold enrichment (6-mer frequency, TF over GST control).
